Hit rate of the full screen: of about 360,000 compounds, about 620 (0.17%) were called active.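 Rule for the calls: active = inhibition above a per-campaign cutoff, the mean of all compounds plus 3 SD (cut at about 60% in these data); inactive = the rest.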 The sample as a whole holds a higher share of actives than the screen did.

Chain of Nuclear receptor coactivator 3 (Homo sapiens) (Q9Y6Q9 whole entry, looked up, the tested form may be a part): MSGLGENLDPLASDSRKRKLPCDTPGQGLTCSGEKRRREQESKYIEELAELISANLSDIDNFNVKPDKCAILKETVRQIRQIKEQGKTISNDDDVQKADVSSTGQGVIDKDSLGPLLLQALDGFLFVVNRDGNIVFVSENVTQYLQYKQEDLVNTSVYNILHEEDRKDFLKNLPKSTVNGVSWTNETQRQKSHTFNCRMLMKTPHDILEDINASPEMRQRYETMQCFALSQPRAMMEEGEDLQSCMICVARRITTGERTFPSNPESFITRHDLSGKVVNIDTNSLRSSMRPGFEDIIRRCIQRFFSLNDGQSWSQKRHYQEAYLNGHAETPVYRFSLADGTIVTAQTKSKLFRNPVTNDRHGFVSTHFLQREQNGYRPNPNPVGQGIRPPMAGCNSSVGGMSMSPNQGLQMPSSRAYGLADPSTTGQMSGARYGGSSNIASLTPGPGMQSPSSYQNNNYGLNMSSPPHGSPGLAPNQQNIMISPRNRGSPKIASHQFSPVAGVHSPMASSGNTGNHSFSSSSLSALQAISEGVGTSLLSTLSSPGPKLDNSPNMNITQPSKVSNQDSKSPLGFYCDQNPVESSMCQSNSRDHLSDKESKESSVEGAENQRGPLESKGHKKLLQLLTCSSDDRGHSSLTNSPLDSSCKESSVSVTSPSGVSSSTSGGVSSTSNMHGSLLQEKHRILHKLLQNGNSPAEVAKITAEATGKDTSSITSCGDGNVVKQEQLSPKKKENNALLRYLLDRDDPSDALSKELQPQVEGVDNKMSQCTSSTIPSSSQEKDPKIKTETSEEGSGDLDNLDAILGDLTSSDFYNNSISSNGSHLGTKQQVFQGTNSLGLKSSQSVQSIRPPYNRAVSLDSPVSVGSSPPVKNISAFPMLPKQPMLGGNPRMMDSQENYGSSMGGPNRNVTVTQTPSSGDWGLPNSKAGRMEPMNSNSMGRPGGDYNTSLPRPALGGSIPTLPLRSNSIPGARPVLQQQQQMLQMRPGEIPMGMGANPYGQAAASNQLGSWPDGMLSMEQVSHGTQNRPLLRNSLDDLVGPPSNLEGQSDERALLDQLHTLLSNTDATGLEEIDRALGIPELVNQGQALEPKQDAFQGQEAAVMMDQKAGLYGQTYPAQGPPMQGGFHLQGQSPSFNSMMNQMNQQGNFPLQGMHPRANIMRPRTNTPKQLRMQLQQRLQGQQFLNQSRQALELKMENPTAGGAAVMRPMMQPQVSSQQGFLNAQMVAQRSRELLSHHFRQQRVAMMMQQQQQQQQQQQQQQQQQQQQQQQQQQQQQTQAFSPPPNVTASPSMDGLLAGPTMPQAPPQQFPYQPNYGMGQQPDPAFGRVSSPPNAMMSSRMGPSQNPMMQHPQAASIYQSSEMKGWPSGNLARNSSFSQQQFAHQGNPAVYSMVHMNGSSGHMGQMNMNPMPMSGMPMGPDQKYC

The test has as its target Nuclear receptor coactivator 3 (Homo sapiens) (UniProt Q9Y6Q9). Nature of the test: NCOA3 GAL4-fusion reporter inhibition – cell-based, luminescence, primary screen (AID 588352).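 Note: 0% = DMSO-treated cells and 100% = gossypol-treated cells at 36 µM; higher means less SRC3-driven luciferase light from the GAL4 reporter.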 The conditions noted are these: HEK293 GAL4-SRC3 luciferase reporter, at 3.6 µM, stronger effect = higher value.
As to `C[C@H](C(=O)CC(=O)OC(C)(C)C)[C@H](O)c1ccc(C(F)(F)F)cc1`, the inhibition was 4.25% (inactive).
As for `COc1ccc(OCCCCN2CCC(C)CC2)cc1`, the figure is -47.3% (inactive); as for `CC(=O)Nc1ccc(-c2ccnc3c2CC(C(=O)NC(C)C)O3)cc1` (centres undefined), 10.3% (inactive).
The value for `C=CCn1c(C)cc(C2=NNC(=NCC)SC2)c1C` was 86% (active); that for `COc1cc(OC)cc(-c2c(-c3ccc(F)cc3)c3cc(-c4ccc5cc[nH]c5c4)ccc3n2C)c1` was 7.21% (inactive).
The value for `O=C(Nc1cc(-c2ccccc2)nn1-c1ccccc1F)c1ccc([N+](=O)[O-])cc1` was -5.69% (inactive); that for `CCn1c(NC(=O)c2nn(C)cc2Br)nc2ccccc21` was 9.26% (inactive).
On to `CCCCNC(=O)C1CCCNC1=O` (centres undefined), for which the inhibition is 12.3% (inactive).
As for `FC(F)(F)c1cccc(-c2nc(COc3ccc(Cl)cc3Cl)no2)c1`, the figure is 12.2% (inactive); as for `OCCCNc1nccc(-c2cc(Nc3cccc(Cl)c3)ncn2)n1`, 90.9% (active); as for `O=C(O)C1CCN(C(=O)c2cc(F)cc3c2OCOC3)CC1`, 1.17% (inactive).
As for `Brc1ccc2nc(-c3ccccc3)c(Cc3ccccc3)n2c1`, the inhibition was -38.3% (inactive).
With `COc1ccccc1Cn1c(C)nnc1-c1cnn(C)c1N`, the inhibition was 19.6% (inactive).
Regarding `O=C(CSc1nnc(-c2ccc([N+](=O)[O-])cc2)o1)Nc1ccccn1`, the inhibition was -82% (inactive).
The value for `CN(C)c1ccc(NC(=O)c2ccncc2)c2ccccc12` was 1.55% (inactive).
As for `CC1(C)NC(=O)N(CC(=O)Nc2cc(C(F)(F)F)cc(C(F)(F)F)c2)C1=O`, the figure is 22.2% (inactive); as for `O=c1[nH]n2c(=O)c3c([nH]c2c1N=Nc1ccccc1)CCC3`, -2.3% (inactive); as for `Cc1ccc(OCCNC(=O)c2cccc(S(=O)(=O)N3CCN(Cc4ccccc4)CC3)c2)cc1`, 0.45% (inactive).
Consider `CCOC(=O)c1c(C)n(C)c2ccc(OC)c(NC(=O)CN3CCC4(CC3)OCCO4)c12`, for which the inhibition is 6.95% (inactive).
As for `CC(C)CC[n+]1ccn(C2=C([O-])c3ccccc3C(=O)/C2=N\S(=O)(=O)c2ccccc2)c1`, the inhibition was -4.74% (inactive).
The value for `Cc1nc2ccccc2n1CC(O)c1ccccc1` (centres undefined) was -14% (inactive).
As to `COc1ccc(NC(=S)N2N=CCC2c2ccccc2)cc1` (centres undefined), the inhibition is -88% (inactive).
The value for `Brc1c(CSc2nncc3ccccc23)nc2ccccn12` was -11.5% (inactive).
Consider `CCOC(=O)c1[nH]cnc1C(=O)NC1CCCCC1`, for which the inhibition is -23% (inactive).
`O=S1(=O)CCC(NC(=S)SCc2ccccc2Br)C1` (centres undefined): the inhibition was 8% (inactive).
On to `Cc1cc(C)n(C(=O)c2ccc(C)c(S(=O)(=O)N3CCOCC3)c2)n1`, for which the inhibition is 12.7% (inactive).
The value for `Cc1ccc(OC(=O)c2ccccc2C(=O)OCC(F)(F)C(F)F)cc1` was 12% (inactive).
As for `COc1ccccc1NS(=O)(=O)c1ccc(C)c(C(=O)NNC(=O)c2csc(N3CCOCC3)n2)c1`, the figure is -18.4% (inactive); as for `CC(=O)c1c(C)c[nH]c1C`, 11% (inactive); as for `Cc1ccc(S(=O)(=O)Nc2ccccc2CNc2c(C)n(C)n(-c3ccccc3)c2=O)cc1`, 22.2% (inactive).
The value for `O=C(NN=Cc1ccccc1O)NN=Cc1ccccc1O` was 64.5% (active); that for `FC(F)(F)c1cc(C(F)(F)F)c2ccc(N3CCN(c4ccccc4)CC3)nc2n1` was 1.84% (inactive).
Regarding `CC(CO)N1CCS(=O)(=O)CC1` (centres undefined), the inhibition is 19.6% (inactive).
Take `O=C(N/N=C/c1cccc([N+](=O)[O-])c1)C1CC(=O)N(c2ccc(Br)cc2)C1` (centres undefined): the inhibition was -0.6% (inactive).
On to `Cc1ccsc1C(=O)OCC(=O)Nc1cccc(F)c1`, for which the inhibition is -16.2% (inactive).
As for `CC1(C)CC(=O)C=C(c2ccc(Cl)c(C(F)(F)F)c2)C1`, the inhibition was -9.95% (inactive).
The value for `Cc1cc(C)c(C2C3=C(Nc4c2c(C)nn4-c2ccccn2)c2ccccc2C3=O)c(C)c1` (centres undefined) was 9.07% (inactive); that for `C=CCSc1nnc(Cn2c(=O)sc3ccccc32)n1C` was 5.67% (inactive).
For `CC[C@H]1CN2CCc3cc(OC)c(OC)cc3[C@@H]2C[C@@H]1C[C@H]1NCCc2cc(OC)c(OC)cc21`, the inhibition was 94.6% (active).
As for `Nc1nc(SCC(=O)NNc2c(Cl)cc(Cl)cc2Cl)n[nH]1`, the figure is 18% (inactive).
The value for `O=C(COc1ccc(S(=O)(=O)NCCc2ccccc2)cc1)N1CCCC1` was 15.7% (inactive); that for `CCOC1=C2[C@@H](CN(S(=O)(=O)c3ccc(C)cc3)[C@H]2c2ccccc2F)[C@H]2C(=O)N(Cc3ccccc3)C(=O)[C@H]2C1` was 2.22% (inactive).
On to `CSCCC(=O)N1CCCC(CNC(=O)c2ccccc2Cl)C1` (centres undefined), for which the inhibition is 13.3% (inactive).
The value for `Cc1ccc(Cn2c(C)c3cnn(CC(=O)NCCN4CCOCC4)c(=O)c3c2C)cc1` was -3.71% (inactive); that for `O=C(O)CCC(=O)Nc1ccc(OCC2CCCO2)cc1` (centres undefined) was 4.7% (inactive); that for `O=C(O)c1ccccc1C(=O)NC1=NN(c2ccccc2)CC1` was 3.76% (inactive).
The value for `CCCC(NCC(=O)Nc1ccccc1C(=O)NC1CC1)c1ccccc1` (centres undefined) was 4.81% (inactive); that for `O=C1c2ccncc2C(=O)N1C1CCCCC1` was -19.6% (inactive).
The value for `CCN1/C(=C\c2ccc3ccccc3[n+]2CC)Sc2cc(C)ccc21` was 64.7% (active).
Consider `COc1cccc(/C=C(/CC(=O)Nc2ccc(N3CCOCC3)cc2)c2nc3ccccc3s2)c1`, for which the inhibition is 7.57% (inactive).
Consider `O=C(O)CCc1cccnc1`, for which the inhibition is -1.19% (inactive).
In the case of `Cc1c(CN2CCC(n3nccc3NC(=O)CCc3ccccc3)CC2)cnn1C`, the inhibition was 23.5% (inactive).
Turning to `CCc1nc2c(OCCOc3ccccc3)cccn2c1N(C)C(=O)c1cccs1`, the inhibition was -22.5% (inactive).
The value for `CC(C)OC(=O)c1ccc(NCc2cc(O)ccc2O)cc1Cl` was -31.6% (inactive); that for `O=C(NCCCCCCCCCNC(=O)C(F)(F)F)C(F)(F)F` was -9.12% (inactive).
The value for `CCNC(=O)NC(=O)C(C)OC(=O)C1CCN(S(=O)(=O)c2ccccc2F)CC1` (centres undefined) was 18.3% (inactive); that for `COc1ccc(OC)c(NC(=O)CN(C)CCOc2ccc(Br)cc2)c1` was 4.03% (inactive); that for `Cc1ccc(/C=N/NC(=O)C2=NNC(c3ccccc3)(c3ccccc3)C2)c(O)c1` was 65% (active).
As for `CC(C)CC(CO)N1CCN(C(=O)c2ccc(Cl)cc2Cl)CCC1=O` (centres undefined), the figure is 5.22% (inactive); as for `O=C(Nc1ccon1)c1nc[nH]c1C(=O)NCc1ccccc1`, 63% (active).
In the case of `CSc1cc(C)n(-c2ccccc2C)c(=S)c1C(C)=O`, the inhibition is -24.7% (inactive).
As for `O=C(NNS(=O)(=O)Cc1ccccc1)c1ccc([N+](=O)[O-])cc1`, the figure is -12.1% (inactive).
The value for `Cc1ccc(S(=O)(=O)NCC(=O)N(CC(=O)NC2CCCCC2)Cc2ccco2)cc1` was 12.3% (inactive); that for `CCCN(CCC)S(=O)(=O)c1ccc(C(=O)N2CC3CCC(CC3)C2)cc1` was 21.3% (inactive); that for `Cc1cc(=O)oc2c(C(=O)c3ccccc3)c(OCC(N)=O)ccc12` was 14.2% (inactive).
The value for `O=S(=O)(NCCc1ccc(Cl)cc1)c1cccs1` was 14% (inactive); that for `O=C(CN1CCN(c2ncccn2)CC1)Nc1ccccc1C(F)(F)F` was 17.7% (inactive).
As for `Cn1c(CC(=O)Nc2ccc(F)cc2)nnc1SCC(=O)NC1CCCCC1`, the inhibition was -3.83% (inactive).
For `Cc1cc(NC(=O)CN2C(=O)NC(CC(C)C)C2=O)no1` (centres undefined), the inhibition is -3.85% (inactive).
As for `O=C(O)CCCn1cc(NC(=O)COc2cccc(Cl)c2)cn1`, the figure is 19.3% (inactive); as for `C/C=C(/C)C(=O)O[C@@H]1c2cc3c(c4c2[C@@]2(CO4)C(=O)C(OC)=C(OC)C=C2C[C@@H](C)[C@H]1C)OCO3`, -4.38% (inactive); as for `COc1ccc(CNC(=O)CN2C(=O)c3ccccc3S2(=O)=O)cc1`, 0.21% (inactive).
`O=C(N/N=C/c1ccccc1O)/C(=C/c1ccccc1)CCO`: the inhibition is 43.6% (inactive).
With `COc1cccc(OC)c1C(=O)OCC(=O)/C(C#N)=C(\C)N`, the inhibition was 7.58% (inactive).

The record behind these values is PubChem BioAssay AID588352 (The Scripps Research Institute Molecular Screening Center, 2011).
